Key:
Conditions in all cases: concentration: 1 μM,replicates: in singlicate; n = 1
TNNI3K = test system: TNNI3K
TRKA = test system: T1, TRKA
T1 construct: gene NTRK1

TRKB = test system: TRKB
TRKC = test system: T2, TRKC
T2 construct: gene NTRK3

TRPM6 = test system: TRPM6
TSSK1B = test system: TSSK1B
TSSK3 = test system: TSSK3
TTK = test system: TTK
TXK = test system: TXK
[1] = test system: TYK2(JH1domain-catalytic)
[2] = test system: TYK2(JH2domain-pseudokinase)
TYRO3 = test system: TYRO3
ULK1 = test system: ULK1
ULK2 = test system: ULK2
ULK3 = test system: ULK3
VEGFR2 = test system: T3, VEGFR2
T3 construct: gene KDR

VPS34 = test system: T4, VPS34
T4 construct: gene PIK3C3

VRK2 = test system: VRK2
WEE1 = test system: WEE1
WEE2 = test system: WEE2
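Note: KINOMEscan kinase panel screen.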

SMILES | %Inh (TNNI3K) [%] | %Inh (TRKA) [%] | %Inh (TRKB) [%] | %Inh (TRKC) [%] | %Inh (TRPM6) [%] | %Inh (TSSK1B) [%] | %Inh (TSSK3) [%] | %Inh (TTK) [%] | %Inh (TXK) [%] | %Inh [1] [%] | %Inh [2] [%] | %Inh (TYRO3) [%] | %Inh (ULK1) [%] | %Inh (ULK2) [%] | %Inh (ULK3) [%] | %Inh (VEGFR2) [%] | %Inh (VPS34) [%] | %Inh (VRK2) [%] | %Inh (WEE1) [%] | %Inh (WEE2) [%]
Cc1n[nH]c2cc(Nc3ccnc(Nc4cccc(CN5CCOCC5)c4)n3)ccc12 [GW682569] | 17 | 100 | 60 | 45 | 43 | 0 | 12 | 37 | 60 | 95.9 | 99.2 | 0 | 1 | 0 | 55 | 45 | 18 | 27 | 10 | 0
CSc1nccc(-c2c(-c3ccc(F)cc3)ncn2CCCN2CCOCC2)n1.Cl [SB-217146] | 0 | 0 | 0 | 0 | 10 | 0 | 0 | 0 | 0 | 13 | 22 | 0 | 12 | 36 | 14 | 7 | 16 | 30 | 0 | 1
COc1cc2nccc(Nc3ccc(Oc4ccccc4)cc3)c2cc1OC.Cl [GI261656] | 0 | 11 | 6 | 6 | 58 | 0 | 11 | 0 | 19 | 4 | 12 | 0 | 0 | 0 | 0 | 23 | 10 | 5 | 0 | 0
Cl.c1ccc(Oc2ccc(Nc3ccnc4cc(-c5ccc(CN6CCNCC6)o5)ccc34)cc2)nc1 [GW567142] | 0 | 98.7 | 0 | 15 | 50 | 0 | 5 | 0 | 11 | 3 | 10 | 0 | 0 | 16 | 0 | 25 | 0 | 0 | 8 | 0
COc1cccc(CNC(=O)NC2CCN(c3ccnc(Nc4cc(OC)c(OC)c(OC)c4)n3)C2)c1 (centres unmarked) [GSK1379765] | 0 | 52 | 7 | 55 | 0 | 0 | 18 | 22 | 0 | 54 | 43 | 0 | 0 | 0 | 90 | 13 | 0 | 0 | 30 | 9
Cc1cccc2c(-c3ccncc3)c(-c3ccc(F)cc3)nn12.Cl [GW461487] | 8 | 37 | 0 | 0 | 0 | 4 | 15 | 0 | 0 | 7 | 0 | 0 | 0 | 0 | 1 | 0 | 18 | 0 | 8 | 11
O=C(Nc1cccc(C(F)(F)F)c1)c1cccc(Oc2ccc3nccn3n2)c1 | 35 | 0 | 22 | 50 | 0 | 0 | 16 | 0 | 7 | 23 | 44 | 2 | 2 | 10 | 23 |  | 35 | 0 | 13 | 7
CS(=O)c1ccc(-c2coc3ccc(-c4n[nH]c(=O)o4)cc23)cc1 (centres unmarked) | 0 | 26 | 0 | 39 | 0 | 0 | 0 | 0 | 4 | 9 | 47 | 0 | 35 | 0 | 0 | 17 | 94.3 | 0 | 2 | 16
Cn1ccc2ncnc(Oc3ccc(NC(=O)Nc4ccnc(C(F)(F)F)c4)c(Cl)c3)c21 | 58 | 5 | 0 | 27 | 0 | 0 | 0 | 0 | 0 | 0 | 0 | 0 | 0 | 0 | 0 | 98.5 | 0 | 0 | 0 | 30
Cc1ccc2c(-c3ccnc(Nc4ccc(C(F)(F)F)cc4)n3)cnn2n1 [GW819776] | 3 | 0 | 0 | 0 | 43 | 0 | 0 | 38 | 0 | 5 | 69 | 0 | 0 | 0 | 21 | 0 | 48 | 31 | 6 | 0
O=C(Nc1ccc(Oc2ccc3nc(NC(=O)C4CC4)cn3n2)c(F)c1)c1cccn(-c2ccccc2)c1=O | 12 | 87 | 80 | 20 | 0 | 0 | 0 | 10 | 69 | 0 | 0 | 74 | 0 | 0 | 0 | 98.2 | 44 | 0 | 14 | 0
CN(c1ccccc1CNc1nc(Nc2ccc3c(c2)CC(=O)N3)ncc1C(F)(F)F)S(C)(=O)=O | 0 | 99.2 | 94.7 | 89 | 0 | 12 | 0 | 99.5 | 0 | 88 | 0 | 0 | 71 | 69 | 40 | 28 | 0 | 0 | 0 | 0
Cl.Cl.NC[C@H](CC1CCCCC1)NC(=O)c1ccc(-c2ccnc3[nH]ccc23)s1 [GSK1581428] | 0 | 77 | 26 | 54 | 7 | 84 | 25 | 41 | 0 | 29 | 0 | 0 | 31 | 0 | 13 | 0 | 9 | 26 | 8 | 30
O=C(Nc1ccccc1)c1cccc(Oc2ccc3nccn3n2)c1 | 2 | 0 | 0 | 21 | 0 | 0 | 0 | 0 | 0 | 5 | 18 | 29 | 0 | 0 | 0 |  | 6 | 0 | 0 | 0

Source: PMC5540273 (PLoS ONE, 2017)
